Measurements as given in ChEMBL document CHEMBL1961873, “Compounds: GSK PKIS; Assays: Nanosyn kinase panel” (2012).

Tests used:
[1] = molecular target: Tyrosine-protein kinase receptor UFO (Homo sapiens) (UniProt P30530); conditions: at 1 µM
[2] = molecular target: Tyrosine-protein kinase Blk (Homo sapiens) (UniProt P51451); conditions: at 0.1 µM
[3] = molecular target: Tyrosine-protein kinase Blk (Homo sapiens) (UniProt P51451); conditions: at 1 µM
[4] = molecular target: T1, Cytoplasmic tyrosine-protein kinase BMX (Homo sapiens) (UniProt P51813); conditions: at 0.1 µM
T1 sequence (whole entry): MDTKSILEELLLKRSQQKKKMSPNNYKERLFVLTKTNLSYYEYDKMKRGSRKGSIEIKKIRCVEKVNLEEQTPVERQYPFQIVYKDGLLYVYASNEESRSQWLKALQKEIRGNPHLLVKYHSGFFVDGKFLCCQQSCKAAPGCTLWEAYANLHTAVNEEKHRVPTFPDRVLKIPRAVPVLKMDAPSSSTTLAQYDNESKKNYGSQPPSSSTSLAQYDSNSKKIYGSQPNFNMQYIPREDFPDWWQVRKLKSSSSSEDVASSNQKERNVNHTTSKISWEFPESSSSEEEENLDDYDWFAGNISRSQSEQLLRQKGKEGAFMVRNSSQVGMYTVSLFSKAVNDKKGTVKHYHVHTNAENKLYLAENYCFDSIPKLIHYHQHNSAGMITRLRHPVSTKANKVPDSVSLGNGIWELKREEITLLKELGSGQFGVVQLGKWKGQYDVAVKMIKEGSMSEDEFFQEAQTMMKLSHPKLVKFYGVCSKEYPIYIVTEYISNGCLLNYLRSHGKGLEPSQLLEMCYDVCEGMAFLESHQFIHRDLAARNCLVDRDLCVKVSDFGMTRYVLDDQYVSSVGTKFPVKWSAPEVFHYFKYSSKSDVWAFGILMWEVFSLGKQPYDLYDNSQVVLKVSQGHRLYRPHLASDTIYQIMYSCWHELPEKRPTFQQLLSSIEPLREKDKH

[5] = molecular target: T1, Cytoplasmic tyrosine-protein kinase BMX (Homo sapiens); conditions: at 1 µM
[6] = molecular target: Protein-tyrosine kinase 6 (Homo sapiens) (UniProt Q13882); conditions: at 0.1 µM
Sequence of Protein-tyrosine kinase 6 (Homo sapiens) (Q13882 whole entry, looked up): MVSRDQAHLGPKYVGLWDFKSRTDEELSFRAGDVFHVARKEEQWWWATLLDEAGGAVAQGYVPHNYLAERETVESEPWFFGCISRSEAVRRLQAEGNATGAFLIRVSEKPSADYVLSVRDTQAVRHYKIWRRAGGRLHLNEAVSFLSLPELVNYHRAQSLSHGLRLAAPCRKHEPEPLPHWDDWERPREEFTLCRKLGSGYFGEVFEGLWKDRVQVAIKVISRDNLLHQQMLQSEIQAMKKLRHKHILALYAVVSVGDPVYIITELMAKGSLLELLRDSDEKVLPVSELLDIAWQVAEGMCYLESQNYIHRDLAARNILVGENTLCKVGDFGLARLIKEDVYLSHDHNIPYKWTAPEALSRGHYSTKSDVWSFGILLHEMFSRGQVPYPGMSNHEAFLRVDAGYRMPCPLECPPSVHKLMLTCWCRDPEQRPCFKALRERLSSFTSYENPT

[7] = molecular target: Protein-tyrosine kinase 6 (Homo sapiens) (UniProt Q13882); conditions: at 1 µM
[8] = molecular target: Tyrosine-protein kinase BTK (Homo sapiens) (UniProt Q06187); conditions: at 0.1 µM
Sequence of Tyrosine-protein kinase BTK (Homo sapiens) (Q06187 whole entry): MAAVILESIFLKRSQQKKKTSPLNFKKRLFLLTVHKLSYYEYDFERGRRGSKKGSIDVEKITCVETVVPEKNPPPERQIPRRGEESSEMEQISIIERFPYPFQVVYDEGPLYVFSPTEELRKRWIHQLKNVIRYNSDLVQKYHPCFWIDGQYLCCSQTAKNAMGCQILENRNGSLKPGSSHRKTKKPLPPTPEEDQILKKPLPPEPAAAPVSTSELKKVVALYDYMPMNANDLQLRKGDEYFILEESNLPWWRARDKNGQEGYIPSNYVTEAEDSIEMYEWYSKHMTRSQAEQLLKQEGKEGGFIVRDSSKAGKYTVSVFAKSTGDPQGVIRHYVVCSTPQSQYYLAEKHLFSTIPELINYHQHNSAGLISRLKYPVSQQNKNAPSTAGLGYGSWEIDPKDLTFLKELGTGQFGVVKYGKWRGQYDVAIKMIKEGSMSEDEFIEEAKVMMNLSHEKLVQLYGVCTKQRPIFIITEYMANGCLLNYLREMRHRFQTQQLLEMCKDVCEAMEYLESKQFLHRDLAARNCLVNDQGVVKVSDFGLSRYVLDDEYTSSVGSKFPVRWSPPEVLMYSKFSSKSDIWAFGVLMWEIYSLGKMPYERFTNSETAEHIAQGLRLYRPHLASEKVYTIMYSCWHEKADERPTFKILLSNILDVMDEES

[9] = molecular target: Tyrosine-protein kinase BTK (Homo sapiens) (UniProt Q06187); conditions: at 1 µM
[10] = molecular target: Tyrosine-protein kinase CSK (Homo sapiens) (UniProt P41240); conditions: at 0.1 µM
Sequence of Tyrosine-protein kinase CSK (Homo sapiens) (P41240 2-450 limits assumed): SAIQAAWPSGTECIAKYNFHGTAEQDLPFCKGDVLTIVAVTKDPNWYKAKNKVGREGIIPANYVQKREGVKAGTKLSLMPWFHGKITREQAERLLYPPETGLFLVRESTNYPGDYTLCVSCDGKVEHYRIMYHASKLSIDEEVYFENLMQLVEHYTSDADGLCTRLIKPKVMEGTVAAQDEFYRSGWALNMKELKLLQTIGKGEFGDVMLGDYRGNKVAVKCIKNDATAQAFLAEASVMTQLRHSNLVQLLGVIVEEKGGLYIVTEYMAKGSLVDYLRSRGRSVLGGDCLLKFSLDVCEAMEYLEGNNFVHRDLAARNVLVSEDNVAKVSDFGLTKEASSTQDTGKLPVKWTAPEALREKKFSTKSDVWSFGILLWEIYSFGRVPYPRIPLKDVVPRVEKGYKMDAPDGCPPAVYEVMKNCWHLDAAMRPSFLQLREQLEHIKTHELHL

[11] = molecular target: Tyrosine-protein kinase CSK (Homo sapiens) (UniProt P41240); conditions: at 1 µM
[12] = molecular target: T2, Discoidin domain-containing receptor 2 (Homo sapiens) (UniProt Q16832); conditions: at 0.1 µM
T2 sequence (whole entry): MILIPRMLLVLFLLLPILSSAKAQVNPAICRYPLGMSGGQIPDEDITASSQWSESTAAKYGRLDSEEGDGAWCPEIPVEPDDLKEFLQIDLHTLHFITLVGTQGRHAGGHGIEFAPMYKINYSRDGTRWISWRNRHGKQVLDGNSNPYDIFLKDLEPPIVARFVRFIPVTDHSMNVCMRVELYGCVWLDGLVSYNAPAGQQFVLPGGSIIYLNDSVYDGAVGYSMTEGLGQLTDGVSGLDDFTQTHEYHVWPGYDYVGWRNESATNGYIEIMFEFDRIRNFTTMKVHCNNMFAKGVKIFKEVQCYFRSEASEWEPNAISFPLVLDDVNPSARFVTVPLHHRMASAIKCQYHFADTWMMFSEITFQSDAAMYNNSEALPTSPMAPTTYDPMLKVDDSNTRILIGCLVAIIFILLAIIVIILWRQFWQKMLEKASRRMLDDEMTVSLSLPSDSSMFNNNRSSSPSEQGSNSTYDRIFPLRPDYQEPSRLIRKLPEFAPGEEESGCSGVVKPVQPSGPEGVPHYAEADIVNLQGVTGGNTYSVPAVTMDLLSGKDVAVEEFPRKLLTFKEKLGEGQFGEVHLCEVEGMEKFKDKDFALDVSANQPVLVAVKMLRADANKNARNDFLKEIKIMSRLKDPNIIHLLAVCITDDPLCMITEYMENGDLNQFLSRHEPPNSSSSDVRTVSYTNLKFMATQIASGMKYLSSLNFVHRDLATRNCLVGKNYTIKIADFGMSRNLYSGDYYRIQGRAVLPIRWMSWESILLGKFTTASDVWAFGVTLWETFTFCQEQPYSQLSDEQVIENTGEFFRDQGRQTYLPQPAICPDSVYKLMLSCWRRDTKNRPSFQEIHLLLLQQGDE

[13] = molecular target: T2, Discoidin domain-containing receptor 2 (Homo sapiens); conditions: at 1 µM
[14] = molecular target: Epidermal growth factor receptor (Homo sapiens) (UniProt P00533); conditions: at 0.1 µM
[15] = molecular target: Epidermal growth factor receptor (Homo sapiens) (UniProt P00533); conditions: at 1 µM
[16] = tested on: Epidermal growth factor receptor (Homo sapiens), P00533 [L858R]; conditions: at 0.1 µM
[17] = tested on: Epidermal growth factor receptor (Homo sapiens), P00533 [L858R]; conditions: at 1 µM
[18] = tested on: Epidermal growth factor receptor (Homo sapiens), P00533 [L861Q]; conditions: at 0.1 µM
[19] = tested on: Epidermal growth factor receptor (Homo sapiens), P00533 [L861Q]; conditions: at 1 µM
[20] = tested on: Epidermal growth factor receptor (Homo sapiens), P00533 [T790M]; conditions: at 0.1 µM
Sequence of Epidermal growth factor receptor (Homo sapiens), P00533 [T790M] (P00533 whole entry T790M): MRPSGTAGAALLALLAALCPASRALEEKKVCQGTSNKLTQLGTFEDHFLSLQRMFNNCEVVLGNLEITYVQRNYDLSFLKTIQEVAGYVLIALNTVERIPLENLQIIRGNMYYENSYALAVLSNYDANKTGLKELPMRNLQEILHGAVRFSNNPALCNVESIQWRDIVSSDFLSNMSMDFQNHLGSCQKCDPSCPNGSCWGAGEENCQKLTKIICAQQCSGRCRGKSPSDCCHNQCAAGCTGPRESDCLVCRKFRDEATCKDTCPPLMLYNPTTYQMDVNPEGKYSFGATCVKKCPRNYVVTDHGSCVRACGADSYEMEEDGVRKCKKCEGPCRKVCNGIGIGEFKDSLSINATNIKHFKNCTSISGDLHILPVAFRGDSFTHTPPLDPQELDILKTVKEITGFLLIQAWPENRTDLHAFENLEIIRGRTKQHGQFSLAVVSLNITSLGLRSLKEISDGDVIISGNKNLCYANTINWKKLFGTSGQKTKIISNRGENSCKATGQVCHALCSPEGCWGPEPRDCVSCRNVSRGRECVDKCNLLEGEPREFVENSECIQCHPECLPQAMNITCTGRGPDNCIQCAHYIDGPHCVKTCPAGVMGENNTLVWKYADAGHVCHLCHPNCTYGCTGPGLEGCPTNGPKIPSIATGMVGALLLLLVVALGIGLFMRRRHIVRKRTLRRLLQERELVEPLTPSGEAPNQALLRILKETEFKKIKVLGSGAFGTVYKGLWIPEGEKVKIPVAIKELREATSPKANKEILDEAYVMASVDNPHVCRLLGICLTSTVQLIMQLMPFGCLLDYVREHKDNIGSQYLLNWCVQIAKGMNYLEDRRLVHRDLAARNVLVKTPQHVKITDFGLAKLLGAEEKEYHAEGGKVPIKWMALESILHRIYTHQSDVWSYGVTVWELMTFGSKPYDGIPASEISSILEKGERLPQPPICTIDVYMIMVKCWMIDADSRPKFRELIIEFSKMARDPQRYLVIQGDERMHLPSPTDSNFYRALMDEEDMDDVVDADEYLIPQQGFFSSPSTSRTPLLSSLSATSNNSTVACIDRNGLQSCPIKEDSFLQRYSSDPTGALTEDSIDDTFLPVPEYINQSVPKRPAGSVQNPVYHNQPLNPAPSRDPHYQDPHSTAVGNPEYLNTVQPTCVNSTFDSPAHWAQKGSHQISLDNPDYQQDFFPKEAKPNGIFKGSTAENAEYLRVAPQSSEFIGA

Sequence of Tyrosine-protein kinase receptor UFO (Homo sapiens) (P30530 whole entry): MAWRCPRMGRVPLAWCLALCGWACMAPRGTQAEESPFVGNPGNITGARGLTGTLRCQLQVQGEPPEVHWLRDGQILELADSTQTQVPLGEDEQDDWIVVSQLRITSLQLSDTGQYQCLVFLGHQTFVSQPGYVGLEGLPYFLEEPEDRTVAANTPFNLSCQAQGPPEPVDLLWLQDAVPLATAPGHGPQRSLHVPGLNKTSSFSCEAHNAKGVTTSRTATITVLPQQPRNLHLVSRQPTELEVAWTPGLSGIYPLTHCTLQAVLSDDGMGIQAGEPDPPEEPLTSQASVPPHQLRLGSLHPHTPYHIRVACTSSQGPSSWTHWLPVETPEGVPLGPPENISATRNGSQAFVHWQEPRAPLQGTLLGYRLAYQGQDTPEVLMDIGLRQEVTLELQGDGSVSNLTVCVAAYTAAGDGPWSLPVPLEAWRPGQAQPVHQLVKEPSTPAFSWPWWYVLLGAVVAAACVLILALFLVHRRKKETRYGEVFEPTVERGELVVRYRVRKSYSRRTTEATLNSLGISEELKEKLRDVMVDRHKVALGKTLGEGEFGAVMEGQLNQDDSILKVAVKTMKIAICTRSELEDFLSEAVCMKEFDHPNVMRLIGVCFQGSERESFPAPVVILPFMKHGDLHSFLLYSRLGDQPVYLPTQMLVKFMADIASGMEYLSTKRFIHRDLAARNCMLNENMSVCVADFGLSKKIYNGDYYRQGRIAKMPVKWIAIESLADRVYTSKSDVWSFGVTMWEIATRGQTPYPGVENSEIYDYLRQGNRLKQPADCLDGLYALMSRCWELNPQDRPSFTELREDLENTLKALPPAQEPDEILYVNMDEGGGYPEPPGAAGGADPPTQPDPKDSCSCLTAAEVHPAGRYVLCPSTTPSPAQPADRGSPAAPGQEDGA
Sequence of Tyrosine-protein kinase Blk (Homo sapiens) (P51451 2-505 limits assumed): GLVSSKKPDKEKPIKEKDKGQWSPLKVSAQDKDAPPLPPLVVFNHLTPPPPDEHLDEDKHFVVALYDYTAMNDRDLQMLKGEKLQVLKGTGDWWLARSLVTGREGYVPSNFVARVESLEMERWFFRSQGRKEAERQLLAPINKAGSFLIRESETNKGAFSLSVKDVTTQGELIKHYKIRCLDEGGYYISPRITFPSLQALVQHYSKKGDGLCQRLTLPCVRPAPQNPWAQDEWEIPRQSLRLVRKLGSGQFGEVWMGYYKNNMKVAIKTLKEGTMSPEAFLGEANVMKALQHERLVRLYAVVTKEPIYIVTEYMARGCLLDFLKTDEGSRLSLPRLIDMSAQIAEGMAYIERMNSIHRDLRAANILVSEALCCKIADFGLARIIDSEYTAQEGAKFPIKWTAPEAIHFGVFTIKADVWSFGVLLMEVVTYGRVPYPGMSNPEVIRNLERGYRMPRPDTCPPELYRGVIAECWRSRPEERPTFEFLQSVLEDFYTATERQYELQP

Structure (SMILES)	inhibition [1] [%]	inhibition [2] [%]	inhibition [3] [%]	inhibition [4] [%]	inhibition [5] [%]	inhibition [6] [%]	inhibition [7] [%]	inhibition [8] [%]	inhibition [9] [%]	inhibition [10] [%]	inhibition [11] [%]	inhibition [12] [%]	inhibition [13] [%]	inhibition [14] [%]	inhibition [15] [%]	inhibition [16] [%]	inhibition [17] [%]	inhibition [18] [%]	inhibition [19] [%]	inhibition [20] [%]
CCn1c(-c2nonc2N)nc2c(C#CCN)ncc(OCCCN)c21	7.15	0.22	-2.12	-0.45	-3	-6.06	-3.37	2.31	2.06	-0.42	2.55	3.32	3.8	2.15	8.32	2.24	5.46	-0.07	9.43	-0.87
NS(=O)(=O)c1ccc(N/C=C2\C(=O)Nc3ccc4ncsc4c32)cc1	24.7	5.86	36.7	3.85	6.44	2.1	4.82	-2.5	0.29	1.61	3.86	1.19	3.5	2.49	5.22	4.28	5.3	2.44	3.42	0.93
Cc1cc(-c2ccco2)cc(C)c1/C=C/c1cncc(-c2nn[nH]n2)c1	1.57	1.51	9	0.7	2.83	0.11	3.58	0.68	1.5	0.88	3.48	-0.16	0.34	3.32	6.27	0.25	0.27	-0.29	2.11	1.06
CCn1c(-c2nonc2N)nc2c(C#CC(C)(C)O)nc(O[C@@H](CN)c3ccccc3)cc21	8.92	-0.06	10.1	2.29	-1.16	-1.39	-2.85	-2.57	-0.15	-5	-5.08	-0.22	0.1	1.88	7.41	-1.92	4	-0.6	-1.72	-1.47
COc1cccc(COc2cc(-n3cnc4ccccc43)sc2C(N)=O)c1	-0.71	0.3	-1.09	-0.68	-1.24	-0.05	1.34	0.36	-0.76	-1.48	0.56	-1.78	-0.4	-1.6	1.95	-4.25	2.72	-1.17	-0.04	-1.14
CCn1c(-c2nonc2N)nc2c(C#CC(C)(C)O)ncc(OCC3CCNCC3)c21	-2.43	-1.83	-1.39	-4.33	2.37	4.21	4.11	-3.09	-3.54	5.4	3.99	-0.24	1.71	-3.91	-3.68	2.79	6.24	3.74	2.43	1.64
NC(=O)c1sc(-n2cnc3cc(C(F)(F)F)ccc32)cc1OCc1ccccc1Br	1.55	1.67	2.39	-0.71	0.62	2.49	0.4	0.15	-0.21	-3.78	-1.04	1.02	1.34	3.48	6.56	-1.95	0.99	1.64	1.19	0.21
COc1cc2c(cc1Nc1nc(Nc3ccsc3C(N)=O)c3cc[nH]c3n1)N(C(=O)CN(C)C)CCC2	66.8	7.36	10.6	0.79	1.32	0.16	3.39	0.44	1	-7.26	-4.71	2.81	5.59			0.26	20.5	0.9	8.73	8.68
CCn1c(-c2nonc2N)nc2c(C#CC(C)(C)O)ncc(OC[C@@H]3CCCN3)c21	0.17	2.44	1.76	1.21	-0.7	3.05	2.47	0.66	1.17	-1.37	-0.82	1.15	2.67	-1.23	1.8	-0.72	2.58	-0.11	-1.31	-0.72
COc1cc(C=NNc2ncnc3c2cnn3Cc2ccccc2)ccc1O	6.34	0.65	23.8	2.02	16.9	-4.22	-0.85	-1.51	-0.27	-6.66	2.56	-0.76	5.7	22.5	66.8	64.3	75.5	23.4	30.6	-3.01
Nc1nonc1-c1nc2cnccc2n1C1CCCCC1	4.86	-1.07	0.24	1.92	-1.58	-5.22	-3	-0.64	-0.36	-1.78	-6.81	0.11	1.77	1.9	7.55	0.62	0.1	-0.81	-3.23	-2.97
COc1cccc(-n2ncc3c(N/N=C/c4ccncc4)ncnc32)c1	6.36	13.3	63.6	12.2	46.6	6.09	23.1	-0.08	2.16	5.5	16.8	2.12	9.37	3.52	28.8	20.7	73.3	7.71	35.5	2.99
NS(=O)(=O)c1ccc(-c2ccc3c(NC(=O)C4CC4)n[nH]c3c2)cc1	-2.63	1.89	6.01	4.98	3.87	0.27	1.67	1.8	1.47	6.64	2.04	0.39	1.56	1.61	5.25	0.79	1.74	2.23	-1.61	0.83
Fc1ccc(-c2ncn(C3CCNCC3)c2-c2ccnc(Oc3ccccc3)n2)cc1	-3.54	-3.23	-0.29	0.89	2.13	2.9	3.59	-4.26	-4.63	1.9	3.34	1.18	1.96	8.94	11.7	3.24	12.9	3.69	6.82	0.12
